Results on two compounds are retold here after PubChem BioAssay AID2284114 (EPA ToxCast).

Usually AC50 stands for the midpoint of the concentration-response curve, whichever way the signal moves.

Calls of active or inactive are those of the source. The calls were made as follows: active = hit-call score of the fitted dose curve at least 0.9, where 1 is the maximum; inactive = score below 0.9.

human MSK1 (RPS6KA5) AGC Kinase, RPS6KA5 (gene 9252), sequence (O75582 whole entry, looked up): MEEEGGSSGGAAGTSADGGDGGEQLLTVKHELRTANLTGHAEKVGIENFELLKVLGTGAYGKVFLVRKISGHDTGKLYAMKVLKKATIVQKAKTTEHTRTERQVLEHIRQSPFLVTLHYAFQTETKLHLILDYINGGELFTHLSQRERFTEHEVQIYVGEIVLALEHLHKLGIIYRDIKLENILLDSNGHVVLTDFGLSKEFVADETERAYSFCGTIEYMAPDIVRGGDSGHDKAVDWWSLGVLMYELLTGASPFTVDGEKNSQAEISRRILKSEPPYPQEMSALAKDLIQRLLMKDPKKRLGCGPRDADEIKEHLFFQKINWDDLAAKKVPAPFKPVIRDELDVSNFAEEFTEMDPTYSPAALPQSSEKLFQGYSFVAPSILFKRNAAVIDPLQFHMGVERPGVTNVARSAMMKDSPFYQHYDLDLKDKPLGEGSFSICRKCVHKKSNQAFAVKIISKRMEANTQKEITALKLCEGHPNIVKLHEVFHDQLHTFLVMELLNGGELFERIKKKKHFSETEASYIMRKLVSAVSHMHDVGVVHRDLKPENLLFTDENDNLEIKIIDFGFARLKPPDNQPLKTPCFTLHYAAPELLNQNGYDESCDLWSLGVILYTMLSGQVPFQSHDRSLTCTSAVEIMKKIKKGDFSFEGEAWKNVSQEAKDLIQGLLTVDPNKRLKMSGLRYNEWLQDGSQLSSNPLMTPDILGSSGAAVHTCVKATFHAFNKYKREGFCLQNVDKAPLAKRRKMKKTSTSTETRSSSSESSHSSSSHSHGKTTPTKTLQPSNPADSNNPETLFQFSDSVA

The assay addresses human MSK1 (RPS6KA5) AGC Kinase, RPS6KA5 (gene 9252) (UniProt O75582). The assay can be described thus: ERF_FR_ENZ_hMSK1: Eurofins (ERF) Enzymatic Radiometric [Km ATP] KinaseProfiler LeadHunter Assay for human MSK1 (RPS6KA5) AGC Kinase. On the procedure:
ERF_FR_ENZ_hMSK1 is a biochemical, single-readout assay that uses extracted gene-proteins in a cell-free assay. Measurements were taken 0.16 hour after chemical dosing in a 96-well plate. See MSK1 Human AGC Kinase Enzymatic Radiometric Assay [Km ATP], Cerep.ERF_FR_ENZ_hMSK1 is an assay component calculated from the ERF_FR_ENZ_hMSK1 assay. It is designed to measure enzyme activity using a type of enzyme reporter as detected by scintillation counting with radiometry technology.Data from the assay component ERF_FR_ENZ_hMSK1 was analyzed at the assay endpoint, ERF_FR_ENZ_hMSK1, in the positive analysis fitting direction relative to DMSO as the negative control and baseline of activity. Using a type of enzyme reporter, loss-of-signal activity can be used to understand changes in enzymatic activity as they relate to gene MSK1. To generalize the intended target to other relatable targets, this assay endpoint is annotated to the kinase intended target family, where the subfamily is serine/threonine kinase.
MSK1 (h) is incubated with 8 mM MOPS pH 7.0, 0.2 mM EDTA, 30 uM […], 10 mM MgAcetate and [g- 33P]-ATP (specific activity and concentration as required). The reaction is initiated by the addition of the Mg/ATP mix. After incubation for 40 minutes at room temperature, the reaction is stopped by the addition of phosphoric acid to a concentration of 0.5%. […]
`COc1cc(CCC(=O)CC(=O)CCc2ccc(O)c(OC)c2)ccc1O`: the AC50 was 2.12 µM (active).

In the case of `O=C(/C=C/c1ccc(O)cc1)CC(=O)/C=C/c1ccc(O)cc1`, the AC50 was 5 µM (active).
